# Laboratory results published in PubChem BioAssay.
# Active and inactive are the calls of the source. The rule behind the calls is not given here.
# Biological target: Pantothenate synthetase (Mycobacterium tuberculosis (strain ATCC 25618 / H37Rv)) (UniProt P9WIL5)
# Experiment: Recombinant Mtb pantothenate synthetase (PanC) inhibitors, coupled enzyme, confirmatory (AID 375);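 note: 0% = full reaction with vehicle and 100% = no enzyme background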
# Details: coupled enzyme assay; at 10 µM, hits give high values
# Pantothenate synthetase (Mycobacterium tuberculosis (strain ATCC 25618 / H37Rv)), sequence (P9WIL5 whole entry, looked up): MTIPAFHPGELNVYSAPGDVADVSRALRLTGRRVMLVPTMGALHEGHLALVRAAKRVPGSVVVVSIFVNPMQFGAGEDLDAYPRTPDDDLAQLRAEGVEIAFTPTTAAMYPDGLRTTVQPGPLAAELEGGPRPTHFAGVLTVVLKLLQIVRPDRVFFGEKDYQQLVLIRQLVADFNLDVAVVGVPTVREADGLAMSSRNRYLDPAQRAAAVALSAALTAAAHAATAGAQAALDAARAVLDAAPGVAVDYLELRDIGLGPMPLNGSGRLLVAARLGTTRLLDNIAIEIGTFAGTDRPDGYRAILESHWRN
row,SMILES,inhibition
1,COc1ccc(C(=O)N2CCN(C(=O)c3ccco3)CC2)cc1OC,4% (inactive)
2,CC1CCCN(C(=O)C23CCC(C)(C(=O)C2)C3(C)C)C1 (stereo unspecified),0% (inactive)
3,CCCCP(=O)(CCCC)Cc1ccccc1O,0% (inactive)
4,Cc1sc2c(c1C)CN(C1CC(C)(C)NC(C)(C)C1)CN2C(=O)c1ccco1,7% (inactive)
5,N#CC1=C(SCC(=O)NC23CC4CC(CC(C4)C2)C3)NC(=O)C(C#N)C12CCCCC2 (stereo unspecified),0% (inactive)
6,CCCn1c(C)nc2c(c1=O)c1nc3ccccc3nc1n2CCc1ccccc1,4% (inactive)
7,Cc1occc1-c1nc(-c2ccncc2)no1,3% (inactive)
8,CCOC(=O)c1ccc(S(=O)(=O)Nc2cc(C(C)(C)C)no2)cc1,2% (inactive)
9,CCCCCCCC(=O)OCC(=O)[C@@]1(O)CC[C@H]2[C@@H]3CCC4=CC(=O)CC[C@]4(C)[C@H]3[C@@H](O)C[C@@]21C,1% (inactive)
10,c1ccc2c(c1)c1c3n2CCNC3CCC1 (stereo unspecified),0% (inactive)
11,O=C(NCC1CCCO1)C1CCN(c2ccc(S(=O)(=O)N3CCCC3)cc2)CC1 (stereo unspecified),0% (inactive)
12,O=P(O)(O)c1ccccc1OCCOCCOc1ccccc1P(=O)(O)O,4% (inactive)
13,Cn1c(SCc2cccc3ccccc23)nnc1-c1ccco1,0% (inactive)
14,C[C@@H]1C[C@H]2[C@@H]3CCC4=CC(=O)C=C[C@]4(C)[C@@]3(F)[C@@H](O)C[C@]2(C)[C@H]1C(=O)CO,1% (inactive)
15,Cc1ccc(C(=O)OCC(=O)c2ccc(Cl)s2)s1,4% (inactive)
16,CCCCCn1c(CN2CCN(C(=O)c3ccco3)CC2)nc2c1c(=O)n(C)c(=O)n2C,1% (inactive)
